Consider 63 molecules from PubChem BioAssay AID485360 (National Center for Advancing Translational Sciences (NCATS), 2010).

Out of some 230,000 compounds screened, about 1,500 (0.65%) were called active. Entries that show only a call come without a potency. Roughly 3% stayed inconclusive and do not appear here. The sample as a whole holds a higher share of actives than the screen did. Unmarked numbers belong to inactive results. Calls come from the whole dose curve; as a rule, active = well fitted inhibition curve with a large enough effect; inconclusive = small, poorly fitted or top-dose-only effect; inactive = no such curve, though single readings can be large or run the other way.
Potency is the fitted concentration of half-maximal effect.

Sequence of Lethal(3)malignant brain tumor-like protein 1 (Homo sapiens) (Q9Y468 whole entry, looked up): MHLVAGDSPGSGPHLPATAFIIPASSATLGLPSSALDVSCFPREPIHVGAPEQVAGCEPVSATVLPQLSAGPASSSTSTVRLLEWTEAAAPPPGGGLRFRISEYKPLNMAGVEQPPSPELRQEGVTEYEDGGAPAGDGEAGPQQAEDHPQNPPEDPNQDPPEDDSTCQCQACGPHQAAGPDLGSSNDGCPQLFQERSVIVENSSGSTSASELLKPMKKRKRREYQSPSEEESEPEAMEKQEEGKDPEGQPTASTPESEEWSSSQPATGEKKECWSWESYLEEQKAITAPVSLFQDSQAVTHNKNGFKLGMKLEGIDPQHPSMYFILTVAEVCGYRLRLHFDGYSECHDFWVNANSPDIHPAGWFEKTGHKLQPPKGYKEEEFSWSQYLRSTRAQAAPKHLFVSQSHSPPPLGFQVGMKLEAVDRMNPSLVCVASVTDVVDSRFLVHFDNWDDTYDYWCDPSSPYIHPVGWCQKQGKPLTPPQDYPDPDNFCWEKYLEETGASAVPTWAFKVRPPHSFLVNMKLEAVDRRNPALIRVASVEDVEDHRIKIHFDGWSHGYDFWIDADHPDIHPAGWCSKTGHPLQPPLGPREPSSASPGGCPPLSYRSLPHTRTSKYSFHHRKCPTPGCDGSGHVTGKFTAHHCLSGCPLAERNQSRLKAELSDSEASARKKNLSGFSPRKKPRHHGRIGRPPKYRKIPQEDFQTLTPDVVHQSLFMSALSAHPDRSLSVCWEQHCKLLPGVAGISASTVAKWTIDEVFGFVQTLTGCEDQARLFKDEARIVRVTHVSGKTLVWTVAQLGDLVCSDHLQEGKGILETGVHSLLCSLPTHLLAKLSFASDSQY

The test addresses Lethal(3)malignant brain tumor-like protein 1 (Homo sapiens) (UniProt Q9Y468). The test is described as follows: qHTS Assay for the Inhibitors of L3MBTL1. Note: nearly all actives have a fitted effect of over 60% in size. As to conditions: AlphaScreen L3MBTL1–H3K9me1 peptide binding; series mostly up to 57.1 µM. The method, boiled down:
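AlphaScreen assay: L3MBTL1 (50 nM final) was preincubated 30 min at room temperature with biotinylated H3(1-15)K9me1 peptide (75 nM final), then 30 min with library compounds; streptavidin donor and nickel chelate acceptor beads (10 ug/mL final) added, 30 min dark.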
`O=C(COC(=O)c1cccnc1Cl)NC12CC3CC(CC(C3)C1)C2`: the Potency result was “inactive”.

Consider `CCOc1ccccc1/C=c1\sc2nc(-c3ccco3)nn2c1=O`, for which the Potency was 15.8 µM (active).

Regarding `Cc1ccc(NC(=O)CCNC(=O)c2ccc([N+](=O)[O-])cc2)cc1S(=O)(=O)N1CCOCC1`, the Potency entry was “inactive”.

In the case of `CCOc1ccc(NC(=O)CCC(=O)N/N=C/c2ccc([N+](=O)[O-])s2)cc1`, the Potency result was “inactive”.

With `CCCCC[C@@H]1C=C(C(=O)O)[C@H](c2ccc(C#N)cc2)N1S(=O)(=O)c1ccc(C)cc1`, the Potency entry was “inactive”.

`O=[N+]([O-])c1cccc(/C([O-])=C(/C(=S)Nc2ccccc2F)[n+]2ccccc2)c1`: the Potency result was “inactive”.

As for `CC(=O)N(O)CCCCCNC(=O)CCC(=O)N(O)CCCCCNC(=O)CCC(=O)N(O)CCCCCNC(=O)CCC(=O)O`, the Potency entry is “inactive”.

Regarding `COc1cc(OC)cc(C(=O)OCC(=O)Nc2ccc(F)cc2F)c1`, the Potency result was “inactive”.

For `CCOC(=O)C(Cc1ccc(N)cc1)N1C(=O)c2ccccc2C1=O` (stereo not drawn), the Potency result is “inactive”.

For the molecule `N#CCN(C(=O)COC(=O)C1CC2CCCC(C1)C2=O)c1ccccc1` (stereo not drawn), the Potency result was “inactive”.

Regarding `COc1ccc(C(=O)CSc2nnc(COc3ccccc3)n2Cc2ccco2)cc1`, the Potency result is “inactive”.

As to `CC1(C)Cc2c(C#N)c(SCc3nc4ccccc4[nH]3)nc(N3CCOCC3)c2CO1`, the Potency result was “inactive”.

In the case of `Cc1cc(C=O)c(C)n1-c1ccc(NC2CCCCC2)c([N+](=O)[O-])c1`, the Potency is 15.8 µM (active).

As for `O=C(c1ccc(F)cc1)N1CCC(C(=O)N2CCN(S(=O)(=O)c3ccccc3Br)CC2)CC1`, the Potency entry was “inactive”.

For the molecule `Cc1cccc(-n2ncc3c(=O)[nH]c(SCC(=O)Nc4cc(C)on4)nc32)c1`, the Potency result was “inactive”.

`COc1ccc(NC(=O)Nc2ccc3nsnc3c2)cc1`: the Potency entry was “inactive”.

In the case of `O=C1CCCC(O)=C1N=Nc1ccc2ncsc2c1`, the Potency is 25.1 µM (active).

With `CCOC(=O)[C@@H]1[C@H]2COc3cc(OC)ccc3[C@@H]2N2C(=O)N(c3cccc(C)c3)C(=O)[C@@]12C`, the Potency entry is “inactive”.

Take `O=C(N/N=C/c1c(Cl)[nH]c2ccccc12)c1sc2ccccc2c1Cl`: the Potency entry was “inactive”.

Consider `CC(C#N)(NC(=O)CN1CCN(S(=O)(=O)c2cc(C(F)(F)F)ccc2Cl)CC1)C1CC1` (stereo not drawn), for which the Potency result is “inactive”.

Consider `O=C(COC(=O)COc1cc(Cl)c(Cl)cc1Cl)NC1CC1`, for which the Potency result was “inactive”.

With `O=C1c2ccccc2C(=O)c2c1cccc2N1CCN(Cc2ccccc2)CC1`, the Potency is 14.1 µM (active).

`CCOc1cccc(NC(=O)CC#N)c1`: the activity, negative = inhibition was -26.1% [at 11.4 µM].

Regarding `Cc1c(C(=O)N/N=C/c2ccccc2)[nH]c2c([N+](=O)[O-])cccc12`, the Potency result was “inactive”.

With `CC(C)(C)c1cc(C(=O)N/N=C/c2ccc([N+](=O)[O-])s2)n[nH]1`, the Potency entry is “inactive”.

Take `Cc1c(NC(=O)/C=C/C(=O)O)cccc1[N+](=O)[O-]`: the Potency result is “inactive”.

For `COc1ccccc1Nc1nc(N)nc(CN(C)C2CCCCC2)n1`, the Potency was 15.8 µM (active).

On to `C[C@H](NC(=O)c1nc[nH]c1C(=O)NCC(=O)OC(C)(C)C)c1ccccc1`, for which the Potency result is “inactive”.

`Cn1cc[n+](C)c1COc1ccc(C=O)cc1`: the Potency entry was “inactive”.

On to `CC[C@@]1(C(=O)OC)N[C@H](CN(C)C(C)=O)[C@@H]2C(=O)N(C)C(=O)[C@@H]21`, for which the Potency result is “inactive”.

`COCCNC(=O)Nc1ccc2nc(-c3ccco3)c(-c3ccco3)nc2c1`: the Potency was 2.82 µM (active).

With `Cc1csc(SCC(=O)N(c2ccccc2)C(C)C)n1`, the Potency entry was “inactive”.

Take `O=C(OCC(=O)N1CCCCCC1)c1cnc(Cl)c(Cl)c1`: the Potency entry was “inactive”.

Consider `N#Cc1ccccc1CN1C(=O)S/C(=C/c2cccn2-c2cccc(C(=O)O)c2)C1=O`, for which the Potency was 22.4 µM (active).

`CC(=O)Nc1ccc(C(=O)Nc2cccc(S(=O)(=O)NC3=NCCC3)c2)cc1`: the Potency entry is “inactive”.

Regarding `CC(C)N(C(=O)CSc1nnc(NC2CC2)s1)c1ccccc1`, the Potency result was “inactive”.

For `Cc1cc([N+](=O)[O-])ccc1NC1CCCC1`, the Potency entry is “inactive”.

Take `COc1cc(C=NNC(=O)c2cccnc2)ccc1OC(=O)c1ccccc1F`: the Potency result is “inactive”.

As to `CCCNC(=O)CCn1cc(-c2ccc(OC)cc2)nc1CCN`, the Potency result is “inactive”.

Consider `CC(=O)c1c(C)n(-c2ccc(C)cc2)c2ccc(O)cc12`, for which the Potency result is “inactive”.

For the molecule `Cc1c(NS(=O)(=O)c2ccc(NC3CCCC3)c([N+](=O)[O-])c2)c(=O)n(-c2ccccc2)n1C`, the Potency result was “inactive”.

As for `CC[C@]12c3[nH]c4ccc(Cl)cc4c3CCN1C(=O)[C@@H](CC(=O)NCCN1CCOCC1)C[C@@H]2C(=O)N1CCN(C(=O)C2CC2)CC1`, the Potency entry was “inactive”.

As for `Clc1ccccc1CSc1nnc(-c2ccco2)c(-c2ccco2)n1`, the Potency was 8.91 µM (active).

Consider `Cc1cc(=O)[nH]c(Nc2cccc(Br)c2)n1`, for which the Potency result was “inactive”.

As for `CCOC(=O)c1cn[nH]c1NC(=S)Nc1ccccc1`, the Potency entry is “inactive”.

In the case of `Cc1ccc(C)n1C(Cc1ccccc1)C(=O)O` (stereo not drawn), the Potency is 5.62 µM (active).

Regarding `Cc1ccc(S(=O)(=O)NCCC(=O)OCC(=O)N(C)c2ccccc2)cc1`, the Potency result was “inactive”.

With `C=CCOc1c(Br)cc(/C=N\n2nnnc2N)cc1OC`, the Potency entry is “inactive”.

Turning to `Cc1cccc(N=C2SC(C)CN2C(=O)CN2C(=O)NC3(CCCC3)C2=O)c1` (stereo not drawn), the Potency entry is “inactive”.

For the molecule `CCOC(=O)/C=c1\s/c(=C\c2ccccc2OC)c(=O)n1CC(=O)N1CCOCC1`, the Potency result was “inactive”.

For `O=C1c2ccccc2C(=O)c2c1cccc2N1CCN(CCO)CC1`, the Potency entry is “inactive”.

`CCOC(=O)c1c(C)[nH]c(C(=O)NCc2ccccc2OC)c1C`: the Potency entry is “inactive”.

`CC1(c2ccccc2)NC(=O)N(CC(=O)N2CC(=O)Nc3ccccc32)C1=O` (stereo not drawn): the Potency entry is “inactive”.

As for `COc1ccc(-c2nnc(SC(C)C(=O)NC3CC3)o2)cc1` (stereo not drawn), the Potency result is “inactive”.

As for `CN(C(=O)CSc1nnc(-c2ccc(C(C)(C)C)cc2)n1C)C1CCS(=O)(=O)C1` (stereo not drawn), the Potency result is “inactive”.

For the molecule `COc1ccc2nc3n(c(=O)c2c1)-c1cc(C)ccc1C(=O)NC3Cc1ccc(O)cc1` (stereo not drawn), the Potency result is “inactive”.

As to `Cc1ccsc1C(=O)N/N=C/c1ccc([N+](=O)[O-])cc1`, the Potency result is “inactive”.

On to `O=C1CSc2ccc(C(=O)NCc3ccccn3)cc2N1`, for which the Potency entry was “inactive”.

In the case of `C1=C(N2CCOCC2)/C(=C/c2nc3ccccc3[nH]2)CC1`, the Potency was 25.1 µM (active).

For `CSc1nc(-c2ccco2)nn1C(=O)CCc1ccccc1`, the Potency entry is “inactive”.

As for `Cc1ccc(/C([O-])=C(/C(=S)NCc2ccco2)[n+]2ccccc2)cc1[N+](=O)[O-]`, the Potency is 10 µM (active).

Turning to `O=C(NCCC1CCCCN1S(=O)(=O)c1ccccc1)C(=O)NCC1CCCO1` (stereo not drawn), the Potency result was “inactive”.

`CCc1nnc(NC(=O)/C=C/c2ccc(C)o2)s1`: the Potency entry is “inactive”.
